# A selection: hits, their analogues and other compounds. The true share with any hit is near 3.1%.
# 14-3-3 Bad PPI: disrupts binding of bovine 14-3-3 zeta to phospho-Bad peptide; P63103; TR-FRET 14-3-3zeta/Dy647-pBad peptide displacement, 1 h; inhibition, % at 21.7 µM; 0.71% of 220,000 active;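 active = inhibition above about 70%, limit read from the data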;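 note: 0% = full 14-3-3 plus peptide FRET controls and 100% = background without 14-3-3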
# Target sequence (P63103 whole entry, looked up): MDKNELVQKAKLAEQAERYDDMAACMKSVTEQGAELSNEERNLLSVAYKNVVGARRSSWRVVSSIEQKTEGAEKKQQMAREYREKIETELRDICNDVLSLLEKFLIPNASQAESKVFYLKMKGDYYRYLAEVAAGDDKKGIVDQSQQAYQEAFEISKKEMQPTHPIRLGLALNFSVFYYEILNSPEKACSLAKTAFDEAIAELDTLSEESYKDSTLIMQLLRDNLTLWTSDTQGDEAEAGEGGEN
# Mcl1-Bid inh: disrupts binding of human Mcl-1 to Bid peptide; inhibition, % at 21.7 µM; TR-FRET Mcl-1/Bid-Dy647 peptide binding, 1536-well; 0.97% of 220,000 active;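 active = compounds that cut the binding signal by more than half at the single screening dose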;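 note: His-tagged Mcl-1 with europium anti-His antibody binding Bid BH3 peptide; 0% = Mcl-1 plus peptide wells and 100% = peptide-only wells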
# Target sequence (Q07820 whole entry, looked up): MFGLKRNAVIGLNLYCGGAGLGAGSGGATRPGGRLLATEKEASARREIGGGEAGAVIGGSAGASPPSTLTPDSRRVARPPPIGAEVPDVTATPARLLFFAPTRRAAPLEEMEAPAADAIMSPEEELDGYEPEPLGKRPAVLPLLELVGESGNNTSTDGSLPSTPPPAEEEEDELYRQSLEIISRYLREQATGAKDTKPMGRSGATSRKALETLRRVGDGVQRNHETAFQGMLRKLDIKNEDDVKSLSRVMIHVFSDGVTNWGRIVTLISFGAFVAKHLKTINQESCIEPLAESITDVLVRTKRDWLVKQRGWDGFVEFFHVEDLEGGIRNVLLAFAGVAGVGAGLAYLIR
# NCF1 inh: blocks human p47phox regulatory protein of NADPH oxidases. p47phox/p22phox peptide binding, fluorescence polarization, 2 h. P14598. 0.53% of 220,000 active. inhibition, % at 24.7 µM;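 active = inhibition above about 30%, limit read from the data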;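 note: 0% = p47phox with labelled peptide and 100% = labelled peptide alone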
# Mcl-1 Bim block: disrupts Bim peptide binding to human Mcl-1; Q07820; Bead-based flow cytometry, Bim peptide-Mcl-1 binding; inhibition, % at 10 µM; 0.1% of 190,000 active; AID 1009; in the data active = inhibition above about 40%;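 note: 0% = no compound tracer wells and 100% = peptide blocker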
# Mcl1 Noxa PPI: disrupts binding of human Mcl-1 to Noxa peptide; TR-FRET Mcl-1/Noxa peptide binding, 2 h; inhibition, % at 21.7 µM; 1.5% of 220,000 active; AID 1022;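 active = compounds that cut the protein-peptide binding signal by more than 50% relative to plate controls in a single-dose test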;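 note: His-tagged Mcl-1 with rhodamine Noxa BH3 peptide and terbium anti-His antibody; 0% = Mcl-1 plus Noxa peptide wells and 100% = peptide-only wells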
# * = called active by the depositor; x = not tested or not shown; + = active, no number; [ ] = dose if it differs, or a comment.
SMILES,14-3-3 Bad PPI,Mcl1-Bid inh,NCF1 inh,Mcl-1 Bim block,Mcl1 Noxa PPI
Cc1cc(C(=O)O)ccc1-n1c(C)ccc1C,0,57*,-25,2,78*
COc1cc(NC(=O)C2CCN(S(=O)(=O)c3cccc4nonc34)CC2)cc(OC)c1,-11,81*,-9,3,10
COc1ccc(NC(=O)CSc2nc3ccc(OC)cc3[nH]2)cc1,4,-59,-13,x,8
S=C(NCC1CCCO1)N1CCN(Cc2ccccc2)CC1 (stereo not drawn),70*,-3,-2,1,22
Cc1ccc2c(c1)NC(=O)c1cccnc1N2,6,-76,-22,-2,77*
O=c1[nH]c2c(s1)C(c1ccc(O)cc1)C1C3CCC(C3)C1S2 (stereo not drawn),5,48,-10,0,54*
O=C(Nc1ccc(N2CCCCCC2)cc1)c1ccccc1Cl,11,-60,2,-2,52*
CC(=O)Nc1ccc(S(=O)(=O)N2CCN(Cc3cccc([N+](=O)[O-])c3)CC2)cc1,2,13,-4,5,18
O=C(O)c1cccc(Nc2cc(Cl)c3nonc3c2[N+](=O)[O-])c1,9,-21,-4,5,27
COc1cc2c(cc1OC)C(c1cccc([N+](=O)[O-])c1)N(C(=O)c1ccccc1C(=O)O)CC2 (stereo not drawn),-2,-9,-3,1,2
O=C(CCN1CCc2ccccc2C1)Nc1cccc(F)c1,5,77*,-10,-5,16
Cn1c(=O)oc2cc(S(=O)(=O)N3CCCC(C(=O)NCc4ccc5c(c4)OCO5)C3)ccc21 (stereo not drawn),-7,53*,-118,0,21
COc1ccccc1N(C)S(=O)(=O)c1ccc(C(=O)O)cc1,-5,-25,5,0,25
Cc1ccc(Nc2ccc(S(=O)(=O)N3CCOCC3)cc2[N+](=O)[O-])c(C)c1,5,-33,1,-1,23
Cn1ncc(N=Cc2ccccc2)c1C(=O)Nc1cccc(Cl)c1,2,4,-83,0,8
Cc1cc(C(=O)CN2C(=O)C(=O)N(CC(C)C)C2=O)c(C)n1-c1ccccc1F,-19,-33,-5,-7,7
CCc1nc(SCC(=O)Nc2ccc3c(c2)OCCO3)c2oc3ccccc3c2n1,23,46,39*,-2,-85
O=C(N/N=C\c1cc([N+](=O)[O-])ccc1N1CCCC1)c1ccccn1,-8,-22,-4,0,10
NS(=O)(=O)c1ccc(CCNC(=O)/C=C/c2ccccc2[N+](=O)[O-])cc1,-9,2,-8,-3,2
COc1ccc(C2CC(c3ccc(Br)cc3)Nc3nc(N)nn32)cc1 (stereo not drawn),9,-54,-5,-2,-9
O=C(N=Nc1c(O)[nH]c2ccc(Cl)cc12)c1cc(-c2cccs2)nc2ccccc12,88*[fluorescence artefact?],85*,70*,-1,60*
CC(=O)Nc1cccc(OCC(=O)Nc2sccc2C(N)=O)c1,1,0,-12,x,52*
O=C(NC1=C(Nc2ccc(Cl)cc2)C(=O)c2ccccc2C1=O)c1ccccc1,9,-18,12,-23,61*
Oc1c(Cl)cc(Cl)cc1CNn1cnnc1,-3,-45,-4,-3,15
COc1ccc2nc(SCC(=O)NC(C)C)[nH]c2c1,80*,0,-4,0,1
SMILES,14-3-3 Bad PPI,Mcl1-Bid inh,NCF1 inh,Mcl-1 Bim block,Mcl1 Noxa PPI
Cc1ccccc1-n1c(SC/C(O)=C(\C#N)c2nc3ccccc3[nH]2)nnc1-c1ccncc1,-3,-46,-104,-1,19
Nc1ncnc2oc(-c3ccco3)c(-c3ccco3)c12,-14,0,-17,0,82*
Cc1ccccc1C(=O)NNC(=O)/C=C/c1ccccc1,-13,-3,7,-3,-3
CC1(C(=O)Nc2c(F)c(F)c(F)c(F)c2F)CC1(Br)Br (stereo not drawn),4,-21,0,x,-2
O=C(/C=C/c1ccc2c(c1)OCO2)Nc1nc2ccc(F)cc2s1,27,61*,-5,x,71*
O=C(NCC1CCCO1)c1sc2cc(Cl)ccc2c1Cl (stereo not drawn),3,8,-11,-11,10
N#C/C(=C\c1cccnc1)c1nc2c(s1)CCCC2,-10,3,-2,0,-12
C/C(O)=C(/C=NCC(=O)O)C(=O)Nc1nccs1,1,-22,-2,1,10
Cc1cc(C(=O)CSc2nc3ccccc3[nH]2)c(C)n1Cc1ccco1,-15,-67,-35,0,18
NC(=S)n1[nH]c(-c2ccc([N+](=O)[O-])cc2)c(N=Nc2cccc([N+](=O)[O-])c2)c1=O,91*,82*,-2,1,85*
Cc1ccc(C2=NN=C(NC(=O)CSc3nc(C)cc(C)n3)SC2)cc1,5,50,-19,-1,8
Cc1cccc(-c2nnc3n2N=C(c2ccccc2Br)CS3)c1,-9,-14,-2,1,5
O=C(CCN1C(=O)COc2ccccc21)NCCN1CCOCC1,-8,-5,2,1,25
Cc1ccc(Cn2nc(C)c(NC(=O)CSc3nc4c(c(C(F)(F)F)n3)CCc3ccccc3-4)c2C)cc1,66,74*,50*,-3,34
Cc1cccc(CN(C)CCc2ccccn2)c1,45,31,-12,-1,27
O=C(/C=C/c1ccco1)c1ccc(O)cc1,-1,-28,-14,0,15
CCOC(=O)C1CCCN(c2c(N3CCN(c4cccc(Cl)c4)CC3)c(=O)c2=O)C1 (stereo not drawn),5,86*,2,-4,-1
O=C(Nc1ccccc1)c1cc2ccccc2o1,-10,-4,-18,-5,-13
COC(=O)C1C(O)=C(C(C)=Nc2cccc3ccccc23)C(=O)CC1(C)C (stereo not drawn),-10,-34,-6,x,15
CN(/N=C\c1ccc(O)c(O)c1)c1nc(-c2ccccc2)cc(-c2ccccc2)n1,-5,22,-14,0,72*
Cc1ccc2occ(CN3CCN(Cc4ccccc4)CC3)c(=O)c2c1,72*,20,-8,-1,x
Cc1ccc2oc(C(F)(F)C(F)F)cc(=O)c2c1,34,88*,-13,x,-13
O=C(O)c1ccccc1/C=N/NC(=O)c1cc(-c2ccco2)nc2ccccc12,70,27,-15,x,99*
C=CCn1c(SCC(=O)Nc2cc(OC)c(NC(=O)c3ccco3)cc2OC)nnc1-c1ccncc1,-8,-14,14,0,10
COc1cc(/C=N/n2cnc3c(sc4nc(C)cc(C)c43)c2=O)ccc1O,44,15,-34,x,-11
COc1cc(/C=C(/NC(C)=O)C(=O)O)cc(Cl)c1OCc1ccc(Br)cc1,2,-19,-14,x,102*
FC(F)(F)c1nc2ccccc2nc1N/N=C/c1c(Cl)cccc1Cl,-3,-18,-13,0,-10
O=C1C2CC=CCC2C(=O)N1c1ccc(N2CCN(c3ccccn3)CC2)c([N+](=O)[O-])c1 (stereo not drawn),-20,-4,-5,1,11
O=C(/C=C/c1ccc2c(c1)OCO2)Nc1nc(-c2ccc(F)cc2)cs1,5,-7,-6,-4,4
